# From ChEMBL document CHEMBL4513141, “CO-ADD screening of NIH (USA) - Clinical Collection” (2021)
# Results with a measured potency or affinity are listed apart. Square brackets hold non-standard residues; d marks the D form. Peptide text beside a SMILES is read from it. pGlu = O=C1CC[C@@H](C(=O)O)N1; Thz = O=C(O)[C@@H]1CSCN1
# How the values were obtained:
# Staphylococcus aureus = conditions: Concentration 20 uM; ASSAY_TEST Inhibition of Bacterial Growth; detection method Absorption (OD600); MEDIA CAMHB; plate type 384well; NBS; CORNING #3640; time 18 hr
# Escherichia coli = conditions: Concentration 20 uM; ASSAY_TEST Inhibition of Bacterial Growth; detection method Absorption (OD600); MEDIA CAMHB; plate type 384well; NBS; CORNING #3640; time 18 hr
Structure (SMILES),Inhibition (Staphylococcus aureus) [%],Inhibition (Escherichia coli) [%]
CN(C)CCCN1c2ccccc2CCc2ccc(Cl)cc21.Cl [CLOMIPRAMINE HYDROCHLORIDE],14.19,7.04
COc1cc([C@@H]2c3cc4c(cc3[C@@H](O[C@@H]3O[C@@H]5CO[C@@H](C)O[C@H]5[C@H](O)[C@H]3O)[C@H]3COC(=O)[C@H]23)OCO4)cc(OC)c1O [ETOPOSIDE],14.84,-0.07
O=c1c(-c2ccccc2)c1-c1ccccc1 [DIPHENCYPRONE],-9.91,6.71
Nc1nc(Cl)nc2c1ncn2[C@H]1C[C@H](O)[C@@H](CO)O1 [CLADRIBINE],6.87,14.09
CC(=O)O[C@@]12CO[C@@H]1C[C@H](O)[C@@]1(C)C(=O)[C@H](O)C3=C(C)[C@@H](OC(=O)[C@H](O)[C@@H](NC(=O)OC(C)(C)C)c4ccccc4)C[C@](O)([C@@H](OC(=O)c4ccccc4)[C@H]21)C3(C)C,10.2,3.46
Nc1nc(Cl)nc2c1ncn2[C@@H]1O[C@H](CO)[C@@H](O)[C@H]1O,-10.52,3.01
CS(=O)(=O)OCCCCOS(C)(=O)=O [BUSULFAN],14.7,10.16
Cc1cccc(CN2CCN(C(c3ccccc3)c3ccc(Cl)cc3)CC2)c1.Cl.Cl (configuration not stated),9.26,2.8
Cc1cccc(Nc2ccccc2C(=O)O)c1C [MEFENAMIC ACID],15.6,6.03
CC(=O)S[C@@H]1CC2=CC(=O)CC[C@]2(C)[C@H]2CC[C@@]3(C)[C@@H](CC[C@@]34CCC(=O)O4)[C@H]12 [SPIRONOLACTONE],18.37,5.07
C[C@H](CS)C(=O)N1CCC[C@H]1C(=O)O [CAPTOPRIL],-7.06,4.92
COc1ccc2cc(CCC(C)=O)ccc2c1 [NABUMETONE],14,3.66
CCOC(=O)OC(C)OC1=C(C(=O)Nc2ccccn2)N(C)S(=O)(=O)c2ccccc21 (configuration not stated) [AMPIROXICAM],16.07,-0.97
C[C@H](N[C@@H](CCc1ccccc1)C(=O)O)C(=O)N1CCC[C@H]1C(=O)O [ENALAPRILAT ANHYDROUS],-5.3,7.09
CC[C@@H]1C(=O)OC[C@@H]1Cc1cncn1C.Cl [PILOCARPINE HYDROCHLORIDE],15.92,5.77
O=C1CC[C@@H](C(=O)N2CSC[C@H]2C(=O)O)N1 [PIDOTIMOD] ([pGlu]-[Thz]-OH),9.9,2.88
CCCCC(=O)OC1(C(=O)CO)CCC2C3CCC4=CC(=O)CCC4(C)C3C(O)CC21C (configuration not stated),4.02,3.22
CC(C)OC(=O)CCC/C=C\C[C@@H]1[C@@H](CC[C@@H](O)CCc2ccccc2)[C@H](O)C[C@@H]1O [LATANOPROST],13.97,1.96
CN(CCO)CC(O)Cn1cnc2c1c(=O)n(C)c(=O)n2C.O=C(O)c1cccnc1 (configuration not stated) [XANTHINOL NIACINATE],15.77,-0.5
CCOc1cc(N)c(Cl)cc1C(=O)NCC1CN(Cc2ccc(F)cc2)CCO1.O=C(O)CC(O)(CC(=O)O)C(=O)O (configuration not stated) [MOSAPRIDE CITRATE],10.04,3.47
CC(CN1c2ccccc2Sc2ccccc21)N(C)C.Cl (configuration not stated) [PROMETHAZINE HYDROCHLORIDE],15.79,1.25
COC(=O)C1=C(C)NC(C)=C(C(=O)O[C@@H]2CCCN(Cc3ccccc3)C2)[C@@H]1c1cccc([N+](=O)[O-])c1.Cl,8.73,-0.62
C[C@]12CCC(=O)C=C1CC[C@@H]1[C@@H]2[C@@H](O)C[C@@]2(C)[C@H]1CC[C@]2(O)C(=O)COC(=O)CCC(=O)O [HYDROCORTISONE HEMISUCCINATE ANHYDROUS],-27.4,4.71
Cc1sc(N)c(C(=O)c2cccc(C(F)(F)F)c2)c1C,5.2,-1.03
C=CCc1ccc(O)c(-c2ccc(O)c(CC=C)c2)c1 [HONOKIOL],11.41,4.96
CC(C)(C)NC(=O)[C@@H]1C[C@@H]2CCCC[C@@H]2CN1C[C@@H](O)[C@H](Cc1ccccc1)NC(=O)[C@H](CC(N)=O)NC(=O)c1ccc2ccccc2n1.CS(=O)(=O)O [SAQUINAVIR MESYLATE],-19.12,7.7
